Compound activity as filed in PubChem BioAssay.
TGFb inhibitor – TGF-b pathway inhibition; 410,000 compounds, 1.2% hits; Potency, µM (series often up to 46.1 µM), actives largely listed as inhibitors; HepG2 CAGA-GFP TGF-b/SMAD3 reporter, GFP fluorescence, 18 h; TGF-beta stimulated, 500 pg/mL final; note: nearly all actives have a fitted effect of over 65% in size
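Inhibition was scored as loss of TGF-beta-induced (500 pg/mL final, 18 hours, 37 degrees C) GFP in HEPG2 cells carrying a CAGA-GFP reporter, in DMEM with 1% FBS. Well GFP was summed per cell; Activity was normalised to unstimulated and stimulated DMSO wells, then concentration-response fitting.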
HT1080NT lethal – kills 2HG-producing HT-1080-NT fibrosarcoma cells; HT-1080-NT fibrosarcoma viability, CellTiter-Glo ATP luminescence, 48 h; Potency, µM (top dose mostly 46.1 µM), most hits filed as cytotoxic; 360,000 compounds, 1.6% hits;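 note: NT is the 2HG producing partner of a matched IDH1 knockdown line; nearly all actives have a fitted effect of over 55% in size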
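HT-1080-NT; 750 cells/well; 5% FBS RPMI; 48 h compound, 37 degrees C; CellTiter-Glo luminescence; curve fitting and curve-class assignment.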
HepG2 viability – counter-screen for TGF-b inhibitors: cytotoxicity in HepG2 cells; HepG2 CAGA-GFP viability, ATP luminescence, 18 h; AID 588856; Potency, µM (top dose mostly 46.1 µM), most hits filed as cytotoxic; 410,000 compounds, 0.76% hits
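CellTiter-Glo luminescence gave cytotoxicity after 18 hours at 37 degrees C. The cells were HepG2 CAGA-GFP in 1% FBS DMEM, stimulated with 500 pg/mL TGF-beta after compound addition. %Activity was normalised to no-cell wells (complete cell-killing) and DMSO (no toxicity), and curves were fitted and classified.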
TDP1 cell CPT – growth inhibition of DT40 Tdp1-/-;hTDP1 cells with camptothecin (screen for TDP1 inhibitors); chicken DT40 Tdp1-/-;hTDP1 cells + 20 nM CPT, ATP luminescence, 48 h; Potency, µM (highest dose often 46.2 µM), actives largely listed as inhibitors; 420,000 compounds, 12% hits; AID 686979; note: nearly all actives have a fitted effect of over 55% in size
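Chicken DT40 Tdp1-/- cells complemented with human TDP1, 400 cells/well, exposed to compounds plus 20 nM camptothecin for at least 48 h at 37 C; viability read as ATP content by CellTiter-Glo luminescence.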
TDP1 cell noCPT – qHTS for Inhibitors of human tyrosyl-DNA phosphodiesterase 1 (TDP1): qHTS in cells in absence of CPT. Potency, µM (titrated, usually from 46.2 µM), hits mostly inhibitors. DT40 Tdp1-/- hTDP1 cells, no CPT, ATP luminescence, 48 h. 420,000 compounds, 15% hits. AID 686978, 2013; note: nearly all actives have a fitted effect of over 55% in size
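No-CPT arm: Tdp1-/-;hTDP1 DT40 cells (400/well) plus compounds, incubated ≥48 hr at 37 °C. Readout CellTiter-Glo luminescence.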
HT1080 IDH1KD tx – toxicity to HT-1080 IDH1 knockdown cells (counter line); Potency, µM (series often up to 46.1 µM), actives largely listed as cytotoxic; HT-1080 IDH1 knockdown viability, ATP luminescence, 48 h; 360,000 compounds, 2% hits
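Luminescent ATP read-out (CellTiter-Glo, 10 min at room temperature) after 48 h compound exposure at 37 °C gave viability of IDH1-knockdown HT-1080 cells. Activity was normalised to DMSO and cell-free wells, then fitted as concentration-response curves.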
A number is an active result; n = inactive; u = inconclusive; x = not tested or not shown; ! = not confirmed by another sample; [ ] = remark or other dose. Most compounds without a hit are left out; they make up all but 17% or so of the library. Calls come from the whole dose curve; as a rule, active = well fitted curve in the direction sought with a large enough effect; inconclusive = small, poorly fitted or top-dose-only effect, or another doubt; inactive = no such curve, though single readings can be large; an effect the other way counts as inactive or inconclusive.

SMILES | TGFb inhibitor | HT1080NT lethal | HepG2 viability | TDP1 cell CPT | TDP1 cell noCPT | HT1080 IDH1KD tx
COc1cc(CNCCc2ccc(F)cc2)ccc1OCc1ccc(Cl)nc1 | u | u | n | 18µM | 21µM | u
CC1(C)Cc2nc(NC3CCCCC3)c(C#N)cc2CO1 | n | n | n | u | 23µM | n
Fc1ccccc1Cc1cn2cc(-c3ccc(Cl)cc3)nc2s1 | u | x | n | u | n | x
O=C(c1cc(COc2ccc(F)c(F)c2)on1)N1CCN(C/C=C/c2ccccc2)CC1 | u | u | n | u | 26µM | u
O=C(Nc1nc2ccc(S(=O)(=O)N3CCCCC3)cc2s1)c1cccnc1 | n | n | n | n | u | n
Cc1ccccc1NC1=NC(C)(C)N=C(N)N1 | n | n | n | n | n | n
CCn1c(C)cs/c1=N\C(=S)Nc1ccccc1C | n | n | n | u | u | n
COc1ccc(C(=O)N/N=C\C(C)=C\c2ccccc2)cc1OC | n | n | n | u | 16.4µM | n
CC1CN(c2nc3ccccc3nc2NS(=O)(=O)c2ccccc2)CC(C)O1 (stereo unspecified) | n | n | n | n | n | n
Cc1ccc(C)c(NC(=S)Nc2cccc3cnccc23)c1 | n | u | n | 14.6µM | 16.4µM | n
COc1ccc(CN(C(=S)Nc2ccccc2)C2CC(=O)N(c3ccccc3)C2=O)cc1 (stereo unspecified) | n | n | n | u | u | n
C=CCn1c(=O)c2c3c(sc2n2c(Nc4ccccc4)nnc12)CCCC3 | u | n | n | 8.9µM | 10µM | n
CCN(CC(=O)NCc1ccc(Cl)cc1)C(=O)c1cc(S(=O)(=O)NCc2ccccc2)ccc1C | n | n | n | u | 21µM | n
Cc1ccc(C)c(NS(=O)(=O)c2cc(C(=O)NCC3CCCO3)ccc2C)c1 (stereo unspecified) | n | n | n | n | n | n
O=C(CSc1ncnc2c1cnn2-c1ccccc1)NC1CCS(=O)(=O)C1 (stereo unspecified) | n | n | n | n | 8.2µM | n
CCOc1ccc(NC(=O)C(C)C(Cc2ccc(C)cc2)C(=O)O)cc1 (stereo unspecified) | n | n | n | n | n | n
CCCC[C@@H](CNC)NC[C@H](Cc1ccc(O)cc1)NCCc1ccc(OCC)cc1 | u | u | 13µM | 5.2µM | 3.3µM | n
O=C1C(N2CCOCC2)=C(n2nnc3ccccc32)C(=O)c2ccccc21 | u | 12µM | 14µM | 2.3µM | 3.3µM | 16µM
CC1CCN(C(=O)C2CCN(S(=O)(=O)c3cccc4nsnc34)CC2)CC1 | n | n | n | n | n | n
COc1ccc(S(=O)(=O)N2CCC(C(=O)NCC3CCCO3)CC2)cc1 (stereo unspecified) | n | n | n | n | n | n
O=C(NCCCN1CCCCC1)c1ccc(CS(=O)c2ccc(Cl)cc2)o1 (stereo unspecified) | u | n | n | n | n | n
C(#Cc1ccccc1)CN1CCCCC1 | n | n | n | n | n | n
CC(C)c1nc(NCCN2CCOCC2)c(C#N)c2c1COC(C)(C)C2 | n | n | n | u | u | n
O=C(NCC1CCC2(CCN(Cc3cc4ccccc4o3)CC2)O1)c1ccccc1 (stereo unspecified) | x | x | x | n[9.04 µM] | n | x
O=C1[C@H]2[C@H](C=CC[C@H]2C(=O)N2CCN(c3ccccc3)CC2)CCN1Cc1ccc(Cl)c(Cl)c1 | 10µM! | n | n | 16µM | 18µM | n
SMILES | TGFb inhibitor | HT1080NT lethal | HepG2 viability | TDP1 cell CPT | TDP1 cell noCPT | HT1080 IDH1KD tx
CCn1nc(C)c(NC(=O)CCCSc2nc(-c3ccco3)cc(C(F)(F)F)n2)c1C | n | n | n | 18µM | 15µM | n
O=C(NCc1ccc(Cl)cc1)c1cc2cccc3c2n1CCS3 | u | x | n | u | 16µM | x
O=C(C1CCN(S(=O)(=O)c2cccnc2)CC1)N1CCN(c2ccccc2Cl)CC1 | n | n | n | u | 21µM | n
O=C(Nc1ccccc1F)C(=Cc1sc(N2CCOCC2)nc1-c1ccccc1)C(=O)Nc1ccccc1F | n | n | n | 1.64µM | 5.17µM | n
COc1cc(C(=O)OC(C)c2ccc(F)cc2)ccc1OCC(=O)N1CCOCC1 (stereo unspecified) | n | n | n | u | 23µM | n
Cc1ccc(C2=Nc3ccccc3N(CC(=O)NCc3ccc(F)cc3)C(=O)C2)cc1C | n | x | n | 15µM | 23µM | x
Cc1ccc(C(=O)/C=C/c2cn(CC(O)CN3CCCCCC3)c3ccccc23)cc1 (stereo unspecified) | u | x | n | 12µM | 21µM | x
CC(C)(c1ccccc1)c1ccc(OCCN2CCOCC2)cc1 | n | n | n | u | 16µM | n
FC(F)(F)c1cccc(Nc2c3c(nc4ccc(Cl)cc24)CCC3)c1 | 18µM | x | n | 7.3µM | 6.5µM | x
CCc1ccc2c(c1)NC(=O)C2(C)Cc1ccc(C(F)(F)F)nc1 (stereo unspecified) | n | n | n | u | u | n
Cn1c(NCCN2CCCC2)nc2cc(-c3ccsc3)sc2c1=O | n | u | n | 21µM | 15µM | u
CC(C)C1CC(CCN)(c2ccccc2)CCO1 (stereo unspecified) | n | n | n | u | n | n
CNC(=O)c1ccsc1NC(=O)c1coc2ccccc2c1=O | n | n | n | u | 18µM | n
Cc1ccc(/C=N/NC(=O)Cn2cncn2)cc1 | n | n | n | n | n | n
O=C(OCCN=C1NS(=O)(=O)c2ccccc21)c1cccs1 | n | n | n | n | n | n
COC(=O)[C@H](CC(C)C)NS(=O)(=O)NC(=O)OC(C)(C)C | n | x | n | n | n | x
CCC1CN(C(=O)NCc2ccc(C)cc2)c2cc(C)ccc2O1 (stereo unspecified) | u | n | n | 23µM | 15µM! | n
Cc1ccc(OCC(=O)Nc2cc(C(C)(C)C)on2)cc1C | n | n | n | n | n | n
O=C(NCCc1ccccc1)c1ccc2c(c1)N(Cc1ccccc1)C(=O)c1ccccc1S2=O (stereo unspecified) | n | x | n | 29.1µM | u | x
